The results in this text go back to ChEMBL document CHEMBL4513146, “CO-ADD screening of Karazin Kharkiv National University (Ukraine) compounds”.

The subject of experiment [1] is Staphylococcus aureus. Conditions: Concentration 32 ug.mL-1;; ASSAY_TEST Inhibition of Bacterial Growth; detection method Absorption (OD600); MEDIA CAMHB; plate type 384well; NBS; CORNING #3640; time 18 hr.
The test system of experiment [2] is Escherichia coli. Conditions: Concentration 32 ug.mL-1;; ASSAY_TEST Inhibition of Bacterial Growth; detection method Absorption (OD600); MEDIA CAMHB; plate type 384well; NBS; CORNING #3640; time 18 hr.

Measured potencies and affinities stand elsewhere.

Broadly, the Inhibition is the relative decrease from the control value, in per cent. As to `COc1ccc(NC(=O)Cn2nc3c(N4CC(C)CC(C)C4)nccn3c2=O)c(OC)c1` (stereo unspecified), the Inhibition in experiment [1] is 18.35%; in experiment [2] it was 1.24%.

As for `COc1cccc(NC(=O)Cn2nc3ccc(-c4ccc(Cl)cc4)nn3c2=O)c1`, the results for the Inhibition in experiment [1] and in experiment [2] were -8.23% and -11.86%, respectively.

In the case of `CC(C)NC(=O)Cn1nc2n(Cc3ccco3)c(=O)c3sccc3n2c1=O`, the Inhibition was 9.36% in experiment [1] and 3.27% in experiment [2].

In the case of `Cc1cc(C)c(NC(=O)Cn2c(=O)c3nnc(C(C)C)n3c3ccccc32)c(C)c1`, the Inhibition in experiment [1] came out at 15.71%; in experiment [2], 3.04%.

In the case of `Cc1cccc(NC(=O)Cn2nc3ccc(-c4ccc(Cl)cc4)nn3c2=O)c1`, the Inhibition in experiment [1] was 7.34%; in experiment [2], -1.37%.

With `CC(=O)c1cccc(NC(=O)CSc2nc3ccccc3n3c(C)nnc23)c1`, the Inhibition in experiment [1] is recorded as -0.38%; in experiment [2] it was -4.41%.

On to `COc1ccccc1NC(=O)Cn1nc2c(Oc3ccc(Cl)cc3)nccn2c1=O`, for which the Inhibition in experiment [1] is reported as 6.15%; in experiment [2] it was -7.74%.

Regarding `Cc1ccc(NC(=O)Cn2c(=O)c3nnc(C(C)C)n3c3ccccc32)cc1`, the figures for the Inhibition in experiment [1] and in experiment [2] were -2.26% and 0.43%, respectively.

Turning to `COc1ccc(-c2cc3c4nnc(SCC(=O)N(C)c5ccccc5)n4ccn3n2)cc1`, the Inhibition in experiment [1] is recorded as -6.7%; in experiment [2], -0.99%.

For the compound `COc1cccc(-n2ccn3c(SCC(=O)c4ccc(F)cc4)nnc3c2=O)c1`, the Inhibition is 13.82% in experiment [1] and -3.39% in experiment [2].

Regarding `COc1ccc(-c2cc3c4nn(CC(=O)Nc5c(C)cccc5C)c(=O)n4ccn3n2)cc1`, the Inhibition is recorded as 3.68% in experiment [1] and -1.14% in experiment [2].

For the compound `COc1ccc(-c2cc3c4nn(CC(=O)Nc5ccc(C)c(C)c5)c(=O)n4ccn3n2)cc1`, the Inhibition in experiment [1] is recorded as 9.35%; in experiment [2] it was 6.79%.

Take `C=Cc1ccc(CN(c2ccc(F)cc2)S(=O)(=O)c2ccc3nnc(C)n3c2)cc1`: the Inhibition in experiment [1] is -1.19%; in experiment [2], -7.93%.

On to `Cc1ccc(-c2ccc3nn(Cc4nc(-c5ccc(Cl)cc5)no4)c(=O)n3n2)cc1`, for which the Inhibition is on record as 5.13% in experiment [1] and 0.55% in experiment [2].

As to `CC(C)c1nnc2c(SCC(=O)Nc3ccccc3F)nc3ccccc3n12`, the Inhibition in experiment [1] is on record as 10.78%; in experiment [2], -2.22%.

As for `Cc1ccc(-c2ccc3nn(Cc4nc(-c5ccc(Cl)cc5)no4)c(=O)n3n2)cc1C`, the Inhibition in experiment [1] is 0%; in experiment [2], -6.42%.

On to `COc1ccc(NC(=O)c2ccc3nn(CC(=O)Nc4ccc(C(C)=O)cc4)c(=O)n3c2)cc1`, for which the Inhibition in experiment [1] is listed as 15.44%; in experiment [2], -1.93%.

`CC(=O)c1ccc(NC(=O)Cn2nc3ccc(Sc4ccccc4)nn3c2=O)cc1`: the results for the Inhibition in experiment [1] and in experiment [2] were 5.54% and -7.82%, respectively.

With `Cc1cccc(C)c1NC(=O)Cn1nc2c(N3CCSCC3)nc3ccccc3n2c1=O`, the Inhibition is -9.27% in experiment [1] and -7.41% in experiment [2].

In the case of `Cc1cc2nn(CC(=O)Nc3ccc(F)cc3F)c(=O)n2c(Nc2ccc(C)c(F)c2)n1`, the results for the Inhibition in experiment [1] and in experiment [2] were 8.31% and -0.48%, respectively.

Turning to `O=C(Cn1nc2c3cc(-c4ccc(Cl)cc4)nn3ccn2c1=O)Nc1ccc2c(c1)OCO2`, the Inhibition in experiment [1] stood at 8.69%; in experiment [2], 2.9%.

With `Cc1cc(C)cc(Oc2nccn3c(=O)n(CC(=O)Nc4ccc(Cl)cc4F)nc23)c1`, the Inhibition in experiment [1] came out at 18.94%; in experiment [2], 4.01%.

Consider `O=c1c2nnc(SCc3ccccc3Cl)n2ccn1-c1ccc(F)cc1`, for which the Inhibition in experiment [1] is 8.27%; in experiment [2], -4.39%.

For the compound `CCN(CCCNC(=O)CCc1nnc2ccc(-c3ccccc3)nn12)c1ccccc1`, the Inhibition in experiment [1] was found to be 5.66%; in experiment [2], 4.87%.

`COc1ccc(OC)c(NC(=O)Cn2nc3c(SCc4ccc(Cl)cc4)nccn3c2=O)c1`: the Inhibition in experiment [1] is on record as -7.47%; in experiment [2], -4.33%.

Take `COc1ccccc1-n1ccn2c(SCc3ccc(Cl)cc3)nnc2c1=O`: the Inhibition in experiment [1] is 7.4%; in experiment [2], -9%.

`CCOC(=O)C1CCCN(C(=O)Cn2nc3n(CC(C)C)c(=O)c4sccc4n3c2=O)C1` (stereo unspecified): the Inhibition in experiment [1] is -2.49%; in experiment [2], -6.05%.

Consider `Cc1cccc(CN(c2ccc(Cl)cc2)S(=O)(=O)c2cccn3c(C)nnc23)c1`, for which the Inhibition is 13.75% in experiment [1] and 2.16% in experiment [2].

As for `CCCCn1c(=O)c2sccc2n2c(=O)n(CC(=O)c3ccc(OC)cc3)nc12`, the Inhibition in experiment [1] was found to be 3.9%; in experiment [2] it was 0.74%.

In the case of `COc1ccc(OC)c(NC(=O)Cn2nc3c4cc(-c5ccc(F)cc5)nn4ccn3c2=O)c1`, the Inhibition in experiment [1] is listed as 7.29%; in experiment [2], -2.37%.

Regarding `Cc1c(Cl)cccc1-n1ccn2c(=O)n(Cc3ccc(Cl)cc3)nc2c1=O`, the figures for the Inhibition in experiment [1] and in experiment [2] were 9.17% and -7.56%, respectively.

As to `CC(C)CCn1c(=O)c2ccc(C(=O)NC3CCCC3)cc2n2c(=S)[nH]nc12`, the values for the Inhibition in experiment [1] and in experiment [2] were -2% and -7.9%, respectively.

`CCc1ccc(Cn2c(=O)c3sccc3n3c(=O)n(Cc4c(F)cccc4Cl)nc23)cc1`: the results for the Inhibition in experiment [1] and in experiment [2] were 3.47% and -8.75%, respectively.
